# From PubChem BioAssay AID1777 (Sanford-Burnham Center for Chemical Genomics, 2009)
# In all, about 280,000 compounds went through this assay and about 50 (0.02%) were called active. Shown is part of a subset that was picked to be rich in actives. Results with a measured potency or affinity are listed apart. Values without a mark were called inactive. No stated cut-off is given here; in the data, active means activation above about 50% (passing the limit was not always enough); inactive means the rest.
# Target: Kappa-type opioid receptor (Homo sapiens) (UniProt P41145)
# Assay: KOR agonists, beta-arrestin recruitment, primary screen, cell-based, luminescence, uHTS (AID 1777)
# Conditions: at 10 µM, stronger effect = higher value
# Kappa-type opioid receptor (Homo sapiens), sequence (P41145 whole entry, looked up): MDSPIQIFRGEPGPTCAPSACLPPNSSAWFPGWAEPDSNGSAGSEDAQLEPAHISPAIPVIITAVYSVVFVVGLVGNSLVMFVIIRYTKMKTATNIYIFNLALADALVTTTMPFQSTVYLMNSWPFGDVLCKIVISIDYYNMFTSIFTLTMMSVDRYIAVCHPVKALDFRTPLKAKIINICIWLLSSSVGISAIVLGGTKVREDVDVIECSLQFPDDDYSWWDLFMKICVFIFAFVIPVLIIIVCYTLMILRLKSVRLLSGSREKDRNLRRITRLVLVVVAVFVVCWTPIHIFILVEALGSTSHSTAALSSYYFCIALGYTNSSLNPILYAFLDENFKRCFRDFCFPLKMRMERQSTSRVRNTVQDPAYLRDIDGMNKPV
row,Compound,activation
1,O=C(CCCCCBr)N1CCC(CC2CC(c3ccc(Cl)cc3)=NO2)(C(=O)NCC2CCCCC2)CC1 (centres undefined),-0.1%
2,CCCN(Cc1cc2cc(C)ccc2[nH]c1=O)C(=O)c1ccccn1,9.9%
3,CCC(C)(C(=O)NC1CCCCC1)N(Cc1ccco1)C(=O)c1ccc2c(c1)OCO2 (centres undefined),1.2%
4,Cc1c(Cl)cccc1N1C(=O)C2ON(c3ccccc3)C(c3cccnc3)C2C1=O (centres undefined),0.9%
5,O=C(c1ccc(=O)[nH]c1)N(Cc1ccco1)C1(C(=O)NC2CCCC2)CCCCC1,6%
6,Cc1nnc(SCC(=O)N2c3ccccc3CC2C)[nH]c1=O (centres undefined),7.1%
7,CS(=O)(=O)c1ccc(NCC2CCCO2)c([N+](=O)[O-])c1 (centres undefined),-3.6%
8,Cc1cc(C(=O)CSc2nncn2C)c(C)n1-c1ccccc1,-2.9%
9,Cn1c(=O)c2c(nc(Oc3ccc4c(c3)OCO4)n2Cc2ccc(F)cc2)n(C)c1=O,67.5% (active)
10,C=CCn1c(-c2cccs2)nc2nc3ccccc3nc21,-4.6%
11,CCOC(=O)c1ccccc1N/C=C1\CCCC1=O,0.9%
12,O=C(NCC1CCCO1)C1CC(=O)N(c2cccc(Cl)c2)C1 (centres undefined),5.7%
13,COc1ccc(CN(CC2CCCO2)C(=O)CN2C(=O)C(C)Oc3ccc(C)cc32)cc1OC (centres undefined),50.9%
14,COc1ccc(N2CCN(S(=O)(=O)CCNC(=O)COc3ccccc3OC)CC2)cc1,-4.1%
15,CCC1(c2ccc(F)cc2)NC(=O)N(CC(=O)Nc2ccccc2Cl)C1=O (centres undefined),-0.1%
16,O=c1cc(N2CCN(c3ccccc3)CC2)[nH]c(=O)n1Cc1ccc(F)cc1,-5.2%
17,Cc1ccc(C(C)NC(=O)c2cc(C)oc2C)cc1 (centres undefined),8.6%
18,Cc1cc(C)c2cc(CN(Cc3ccc4c(c3)OCO4)Cc3nnnn3Cc3ccco3)c(=O)[nH]c2c1,83.5% (active)
19,O=C(C(Cc1ccccc1)n1cccc1)N1CCN(c2ccccc2)CC1 (centres undefined),-3.7%
20,CCC(C)(C)N=C(NC#N)Nc1cccnc1,87.5% (active)

row,Compound,activation
1,C(=C\c1ccccc1)/CNCC1CCCO1 (centres undefined),2%
2,Cc1ccc(C(=O)NCCN2C3=NC[C@H](C)N3C[C@H]2Cc2ccc(O)cc2)cc1Br,25.2%
3,Cc1ccccc1NC(=S)N(Cc1cccs1)C1CCCC1,4.8%
4,CC(C)(C)c1cc(C(=O)NC2CC2)n(Cc2ccc(F)cc2)n1,-4.7%
5,CCNS(=O)(=O)c1ccc(CCC(=O)Nc2ccccc2C(=O)OC)cc1,-1.4%
6,CNC(=S)N(CCc1c(C)[nH]c2ccc(Cl)cc12)Cc1cccnc1,-1%
7,C(=C\c1ccccc1)/CSc1nnc(-c2ccccc2)n1Cc1ccco1,3.8%
8,Cc1ccc(S(=O)(=O)N2CCN(CC(=O)N/N=C/C=C/c3ccccc3)CC2)cc1,0.3%
9,CCCSc1nnc2n(Cc3ccccc3)c(=O)c3c4c(sc3n12)CCC4,69.7% (active)
10,Cc1ccc(-n2nnc3c(=O)n(CC(=O)c4ccccc4)cnc32)cc1,4.2%
11,CCOC(=O)CSc1nnc2n(Cc3ccccc3)c(=O)c3c4c(sc3n12)CCC4,-9.3%
12,CC(=O)Nc1ccc(N/C=C/C(=O)c2ccccc2)cc1,-0.7%
13,O=C(c1ccc(=O)[nH]c1)N(Cc1ccco1)C1(C(=O)NC2CCCCC2)CCCCC1,-2.7%
14,O=C(Cc1ccc([N+](=O)[O-])cc1)N/N=C/c1ccccc1F,-4.4%
15,O=C(CN1CCN(c2ccc(F)cc2)CC1)Nc1cccnc1Cl,0.4%
16,CCOc1ccccc1NC=C1C(=O)OC(C)(C)OC1=O,4.4%
17,COc1ccc(C)cc1NC(=O)CSc1nnc(-c2ccccn2)n1Cc1ccco1,1.2%
18,CCCCN(C(=O)c1cc(CC)c(C)s1)c1c(N)n(CC(C)C)c(=O)[nH]c1=O,-0.3%
19,CCn1c(=O)c(C2=NS(=O)(=O)c3ccccc3N2)c(O)c2ccccc21,54.2% (active)
20,C(=C\c1ccccc1)/CSc1nnc(-c2cnccn2)n1Cc1ccco1,16.2%

row,Compound,activation
1,O=C(Cc1ccccc1)c1c[nH]c(C(=O)NCCCn2ccnc2)c1,1.2%
2,CC(=O)NCC(=O)N(Cc1ccco1)C1(C(=O)NC2CCCCC2)CCCCC1,3.8%
3,CCc1ccccc1OCC(=O)N(CC)CC(=O)NCc1ccc(F)cc1,-3%
4,CN=C1SC(CC(=O)Nc2ccccc2F)C(=O)N1/N=C/c1ccc(O)c(OC)c1 (centres undefined),14.6%
5,C=C(C)CSc1nnc2n(Cc3ccccc3)c(=O)c3c4c(sc3n12)CCC4,-1.4%
6,COc1ccc(OC)c(NC(=O)c2ccc(CSc3ncccn3)cc2)c1,-7.7%
7,CC(=O)Nc1ccc(NC(=O)c2ccc(COc3ccc4c(C)cc(=O)oc4c3)cc2)cc1,0.2%
8,COC(=O)CN1C(=O)[C@H]2[C@@H](c3ccc(C)o3)N3C(=O)CN(CCO)C(=O)[C@@]3(Cc3ccccc3)[C@H]2C1=O,5.5%
9,Cc1ccc(C)c2[nH]c(=O)c(CN(Cc3ccc4c(c3)OCO4)Cc3nnnn3Cc3ccco3)cc12,10.8%
10,CN(C)/C=C/C(=O)c1cccc(C(F)(F)F)c1,2.5%
11,CC(C)N1CCc2c(sc(NC(=O)c3ccc4ccccc4c3)c2C(N)=O)C1,-0.3%
12,CCOc1ccc(-n2c(=O)c3sccc3n(CC(=O)NCC3CCCO3)c2=O)cc1 (centres undefined),-4.3%
13,Cc1cc(=O)cc(C)n1-c1ccc(Cl)cc1,1.5%
14,CC1(C)Cc2c(cnn2-c2cccc(F)c2)C(NC(=O)c2csnn2)C1 (centres undefined),5.1%
15,COc1ccc(CCN2C(=O)CSC2=Nc2ccc(C)cc2C)cc1OC,9.8%
16,Cc1cccc(N2CCN(C(=O)c3cccc(N4CCCC4=O)c3)CC2)c1C,-3.4%
17,CC(C)OCCCNC(=O)C(Cc1ccccc1)NS(=O)(=O)c1ccc2c(c1)CCC(=O)N2 (centres undefined),0.5%
18,COc1ccc2nc(NC(=O)CCNS(=O)(=O)c3ccc4c(c3)oc(=O)n4C)sc2c1,-3.3%
19,O=C(c1cnccn1)N(Cc1ccco1)C1(C(=O)NC2CCCC2)CCCCC1,-9%
